# ± gives the standard deviation of the averaged measurements. Whole data set: some 33,000 sequences, median “E-score (rank enrichment, -0.5 to 0.5)” near -0.0028, cut for the highest 2% near 0.23. This is one part of a sample in which the highest values are shown more often than they occur.
# Tested on: 2Sb-muMax20 (muMax20 with two 1,3-bis(methyl)benzene Cys staples, A13C/A17C and Q88C/A92C, C-terminal Lys)
# Assay: PBM 8-mer E-score (E-score (rank enrichment, -0.5 to 0.5)); higher = stronger preferential binding
# Experimental: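 Protein binding microarray (universal PBM chip covering all 10-mers in fixed probe flanks) with chemically synthesized human Max(13-93) bHLH-LZ analogs (not full-length Max) bearing noncanonical residues (hArg, Tha, Aib, Nle at 65) and aromatic Cys staples. Read-out per 8-mer (and its reverse complement): E-score (rank-based enrichment, -0.5 to 0.5) and Z-score of median probe intensity.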
row,Sequence,PBM 8-mer E-score
1,CCCACTTC,0.184 ± 0.051
2,GTACTAAA,0.0714 ± 0.032
3,GTAATTTA,0.0825 ± 0.086
4,CAGGGAGC,-0.238 ± 0.051
5,CCGCGTAC,-0.0836 ± 0.06
6,GACTTCAA,0.15 ± 0.0026
7,AAACATAG,0.0193 ± 0.016
8,CTGAGTCA,-0.163 ± 0.1
9,AAACACGC,0.0985 ± 0.012
10,CGCTAATA,0.0712 ± 0.011
11,TGTATACA,0.259 ± 0.05
12,GAAACATC,0.0426 ± 0.019
13,GTATTGAA,0.0851 ± 0.057
14,ATATCGAC,0.0358 ± 0.012
15,ATTACTAG,-0.0604 ± 0.047
16,CGAGTTAA,0.0575 ± 0.082
17,CATATTAA,0.238 ± 0.062
18,AGGGTCTC,-0.0134 ± 0.094
19,CCAGGTGA,-0.197 ± 0.057
20,ACCCACCT,0.13 ± 0.029
21,ACAACAAC,0.0959 ± 0.0063
22,AATATTAG,0.178 ± 0.0068
23,CACACCTC,0.11 ± 0.0036
24,CGCCGCCC,-0.0329 ± 0.11
25,CAGACGTA,-0.0519 ± 0.083

row,Sequence,PBM 8-mer E-score
1,CCATATGC,0.125 ± 0.064
2,GCTGTCGA,-0.165 ± 0.0033
3,GATTCGAC,-0.119 ± 0.031
4,GAATTATA,0.141 ± 0.061
5,GCCAGTGA,0.0103 ± 0.058
6,ACTATTAT,0.194 ± 0.027
7,ATTACCCG,0.0122 ± 0.03
8,ACCCCGCC,0.318 ± 0.056
9,CGAATGTC,-0.0317 ± 0.0078
10,GATCCCCA,0.153 ± 0.12
11,CCCTCCCC,0.157 ± 0.25
12,ATGTAGTG,0.156 ± 0.049
13,AAGTTTAG,0.193 ± 0.079
14,AGCGAGGA,-0.0458 ± 0.014
15,TCCTGCGA,-0.0443 ± 0.016
16,AACACAAA,0.25 ± 0.03
17,ATACTTTG,0.18 ± 0.031
18,CGCGCACG,0.0273 ± 0.007
19,TAAGATAA,0.0702 ± 0.044
20,AGCACCTC,0.00592 ± 0.042
21,CACATGTA,0.338 ± 0.0074
22,ATTACAGA,-0.121 ± 0.03
23,AGGGGCAT,0.272 ± 0.028
24,GGCATCAC,0.0631 ± 0.11
25,AGGGGCTA,0.198 ± 0.055

row,Sequence,PBM 8-mer E-score
1,CGGCACAG,-0.151 ± 0.028
2,CATCGTAC,-0.0597 ± 0.0024
3,GTATATTA,0.188 ± 0.012
4,AACATACT,0.1 ± 0.032
5,CCACCCAA,0.128 ± 0.049
6,AGTGGGTA,0.121 ± 0.042
7,GATGGCAA,0.242 ± 0.012
8,CTCCCACA,0.119 ± 0.064
9,AAGATACT,0.151 ± 0.031
10,ACGATGAG,0.0498 ± 0.025
11,CGCTATTA,-0.0606 ± 0.018
12,AAAGCGCA,0.0962 ± 0.09
13,AATTAGTC,0.0882 ± 0.024
14,AATCACAC,0.131 ± 0.016
15,AATTCCCA,0.251 ± 0.056
16,AGGGATTA,-0.0189 ± 0.016
17,ATGGGGCG,0.305 ± 0.011
18,AAAATTTC,0.0563 ± 0.036
19,ATATCCCC,0.339 ± 0.025
20,ACCCAAAG,0.0519 ± 0.028
21,CACATCGG,-0.0961 ± 0.052
22,CATGCGTA,0.2542 ± 0.0016
23,CGATTGCA,-0.00806 ± 0.061
24,ACTGGCAC,-0.112 ± 0.0073
25,TATTAGAA,0.259 ± 0.036

row,Sequence,PBM 8-mer E-score
1,AGCCCCCA,-0.192 ± 0.049
2,GCCCCATA,0.356 ± 0.039
3,AATCACGC,0.125 ± 0.047
4,AATCATGA,0.136 ± 0.035
5,ACCAACTA,0.0506 ± 0.082
6,AGAACCAG,-0.11 ± 0.019
7,CCGCTGCC,-0.123 ± 0.029
8,CTAACACA,-0.028 ± 0.069
9,ATATTTAC,0.22 ± 0.028
10,AAGTGTCC,0.0439 ± 0.046
11,AAACGTGT,0.0274 ± 0.017
12,AATAAATT,0.271 ± 0.019
13,AGATGTAT,0.181 ± 0.031
14,ACGTGATG,0.239 ± 0.0046
15,CCCCATAA,0.3007 ± 0.003
16,GTATGATA,0.258 ± 0.026
17,GCATGTAC,0.172 ± 0.024
18,ATCTTAAA,0.0723 ± 0.05
19,ATTGTACA,0.241 ± 0.042
20,GGCTCGGA,-0.242 ± 0.019
21,ACGCAGCA,-0.0676 ± 0.011
22,ATTGTCGA,0.0736 ± 0.034
23,GGGCCAGA,-0.122 ± 0.054
24,AGCAGAGG,-0.0143 ± 0.0075
25,AACATATG,0.182 ± 0.013

row,Sequence,PBM 8-mer E-score
1,TATACCCA,0.0636 ± 0.015
2,GGCTTCAC,-0.204 ± 0.1
3,CCACGTCC,-0.141 ± 0.039
4,CAATAATC,0.189 ± 0.047
5,CAGGAGTC,-0.0911 ± 0.039
6,CACGGCAC,-0.198 ± 0.045
7,GTCCCCGA,0.0628 ± 0.032
8,AACAGTCC,-0.0613 ± 0.014
9,CACATTAG,-0.00967 ± 0.014
10,CATTCTTC,0.0315 ± 0.021
11,CCCGCCTC,0.0922 ± 0.074
12,ACGATCTG,-0.0575 ± 0.048
13,ACAACCCC,0.237 ± 0.088
14,ACTGGTGC,-0.0379 ± 0.026
15,ATTCCTCC,0.129 ± 0.052
16,AGTAATTA,0.202 ± 0.03
17,AGTATAAA,0.188 ± 0.0027
18,AGGAGGGC,-0.0974 ± 0.038
19,CACTAATA,0.113 ± 0.031
20,AATAAAAG,0.241 ± 0.065
21,GGCCCGCC,-0.185 ± 0.11
22,GCCCCTCC,0.274 ± 0.099
23,AGCATTAT,0.224 ± 0.0032
24,CGCCGGAG,-0.226 ± 0.023
25,AAAAGTAA,0.0725 ± 0.087

row,Sequence,PBM 8-mer E-score
1,CATGTTGC,0.0698 ± 0.024
2,CACCCCTC,0.278 ± 0.026
3,ACGAGGGG,0.0607 ± 0.017
4,CAGCTCCG,-0.19 ± 0.065
5,ATATACTC,0.173 ± 0.053
6,GATGGGTA,0.246 ± 0.021
7,AGTCATTC,0.129 ± 0.077
8,CGTCAATA,-0.0166 ± 0.034
9,GAGGTATA,0.144 ± 0.025
10,CGAAGTCA,-0.106 ± 0.12
11,GTGGGGCA,0.0926 ± 0.0061
12,CATCATAA,0.142 ± 0.0093
13,ACACGTGA,0.3874 ± 0.0005
14,CTACATTC,0.0832 ± 0.066
15,AAACCTAT,-0.107 ± 0.033
16,AATAGTTG,0.256 ± 0.032
17,CAGTCTGG,-0.18 ± 0.038
18,CCCCGCCG,0.161 ± 0.13
19,AATGCAAA,0.247 ± 0.034
20,CGTATACG,0.341 ± 0.027
21,GTTGTCTA,-0.0541 ± 0.029
22,ATTATATC,0.224 ± 0.0096
23,ATGCATTG,0.133 ± 0.0027
24,AGACTGCC,-0.138 ± 0.008
25,CCTTTATA,0.0289 ± 0.054

row,Sequence,PBM 8-mer E-score
1,TAGTTCGA,0.117 ± 0.065
2,ACCCCAAA,0.2008 ± 0.0017
3,ATTGATGG,0.254 ± 0.0094
4,ACTATAGT,0.299 ± 0.039
5,ACCGGCTA,-0.152 ± 0.016
6,CGTAATAG,0.168 ± 0.063
7,AACATGGA,-0.00271 ± 0.005
8,GCACTAGC,0.109 ± 0.017
9,CTGGTACA,0.0235 ± 0.024
10,GTTATTAA,0.0581 ± 0.1
11,GTGCACAC,-0.0164 ± 0.1
12,GCACAACC,-0.2359 ± 0.0019
13,CCATGTTA,0.111 ± 0.079
14,AAACTTCA,0.0459 ± 0.067
15,CACGCGTG,0.303 ± 0.039
16,CAATGGTA,0.0764 ± 0.11
17,CTGCAATA,0.0131 ± 0.065
18,CACCGAGG,-0.221 ± 0.014
19,ACGTGGAG,0.279 ± 0.0086
20,TGAATCAA,0.0626 ± 0.026
21,GAAAACGA,-0.0116 ± 0.016
22,ATATTCCC,0.159 ± 0.065

# — the supplement of paper PMC12636033
